Source: PubChem BioAssay (EPA / NIEHS)
Records with an inconclusive call do not appear. Activity calls are given as the source filed them. The calls were made as follows, unless noted: active = hit-call score of the fitted dose curve at least 0.9, where 1 is the maximum; inactive = score below 0.9.

How the values were obtained:
[1] = read-out: Signal transducer and activator of transcription 3 (Homo sapiens) (UniProt P40763); test: LTEA_HepaRG_STAT3: Life Technologies and Expression Analysis (LTEA) Assay for Signal transducer and activator of transcription (STAT3) using HepaRG (AID 2283529); details: mRNA level, 48 h; actives raise or lower the signal
Method in brief: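 In this transcriptional endpoint, HepaRG cultures receive test chemicals at up to 100 uM for 48 h, tested in duplicate. STAT3 mRNA is normalized to ACTB, GAPDH and POLR2A.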

[2] = read-out: solute carrier (SLCO1B1), SLCO1B1 (gene 10599); test: LTEA_HepaRG_SLCO1B1: Life Technologies and Expression Analysis (LTEA) Assay for solute carrier (SLCO1B1) using HepaRG (AID 2283530); details: mRNA level, 48 h; actives raise or lower the signal
Method in brief: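 Gain or loss of SLCO1B1 mRNA is fitted against the 0.5% DMSO vehicle in human HepaRG liver cells treated 48 h at up to 100 uM in half-log steps. Expression comes from qRT-PCR normalized to endogenous controls.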

[3] = read-out: Transforming Growth Factor (TGFA), TGFA (gene 7039); test: LTEA_HepaRG_TGFA: Life Technologies and Expression Analysis (LTEA) Assay for Transforming Growth Factor (TGFA) using HepaRG (AID 2283532); details: mRNA level, 48 h; actives raise or lower the signal
Method in brief: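 Gene expression of TGFA was quantified by qRT-PCR after human HepaRG cells were treated for 48 h with test chemicals (eight concentrations, highest 100 uM, 0.5% DMSO). Activity in either direction was fitted relative to DMSO.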

TIMP1, TIMP1 (gene 7076) = test: LTEA_HepaRG_TIMP1: Life Technologies and Expression Analysis (LTEA) Assay for TIMP1 using HepaRG (AID 2283534); details: mRNA level, 48 h; actives raise or lower the signal;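 also: TaqMan qRT-PCR signal normalized to ACTB GAPDH and POLR2A housekeeping genes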
Method in brief: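 We dosed human liver HepaRG cultures for 48 hours with up to 100 uM test chemical and measured TIMP1 expression by qRT-PCR. Activity in either direction is fitted relative to the 0.5% DMSO vehicle.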

[4] = read-out: Tumor necrosis factor receptor 1 (TNFRSF1A), TNFRSF1A (gene 7132); test: LTEA_HepaRG_TNFRSF1A: Life Technologies and Expression Analysis (LTEA) Assay for Tumor necrosis factor receptor 1 (TNFRSF1A) using HepaRG (AID 2283535); details: mRNA level, 48 h; actives raise or lower the signal
Method in brief: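 Expression of TNFRSF1A in human HepaRG liver cells was measured by qRT-PCR 48 h after chemical dosing (maximum 100 uM). Bidirectional curve fitting used 0.5% DMSO as baseline.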

[5] = read-out: Thyroid Hormone Responsive (THRSP), THRSP (gene 7069); test: LTEA_HepaRG_THRSP: Life Technologies and Expression Analysis (LTEA) Assay for Thyroid Hormone Responsive (THRSP) using HepaRG (AID 2283536); details: mRNA level, 48 h; actives raise or lower the signal
Method in brief: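 Cell model: human HepaRG, approx. 100,000 cells/well, 0.5% DMSO vehicle. Exposure lasts 48 h; phenobarbital 1 mM serves as induction positive control. Gene expression is measured by qRT-PCR against three endogenous control genes.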

[6] = read-out: Cellular tumor antigen p53 (Homo sapiens) (UniProt P04637); test: LTEA_HepaRG_TP53: Life Technologies and Expression Analysis (LTEA) Assay for Tumor Protein P53 (TP53) using HepaRG (AID 2283537); details: mRNA level, 48 h; actives raise or lower the signal
Method in brief: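 Differentiated HepaRG cells in serum-free induction medium exposed 48 h in duplicate to 8 half-log concentrations, top 100 uM, 0.5% DMSO. TP53 mRNA by TaqMan qRT-PCR (Fluidigm), normalized to ACTB, GAPDH, POLR2A; fitted bidirectionally versus DMSO.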

[7] = read-out: UDP glucuronosyltransferase (UGT1A1), UGT1A1 (gene 54658); test: LTEA_HepaRG_UGT1A1: Life Technologies and Expression Analysis (LTEA) Assay for UDP glucuronosyltransferase (UGT1A1) using HepaRG (AID 2283538); details: mRNA level, 48 h; actives raise or lower the signal
Method in brief: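 UGT1A1 transcript level, measured by qRT-PCR with three housekeeping genes for normalization, after 48 h treatment of human HepaRG cells (0.5% DMSO, duplicates, up to 100 uM, half-log steps, 8 points). Curves fit both directions against DMSO baseline.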

[8] = read-out: UDP glucuronosyltransferase (UGT1A6), UGT1A6 (gene 54578); test: LTEA_HepaRG_UGT1A6: Life Technologies and Expression Analysis (LTEA) Assay for UDP glucuronosyltransferase (UGT1A6) using HepaRG (AID 2283539); details: mRNA level, 48 h; actives raise or lower the signal
Method in brief: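 Endpoint is UGT1A6 transcript induction or loss in a human liver cell line, quantified by TaqMan qRT-PCR 48 h after dosing. Concentrations ran from 100 uM downward in half-log steps in 0.5% DMSO; activity was fitted in both directions versus vehicle.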

[9] = read-out: X-box binding protein 1 (XBP1), XBP1 (gene 7494); test: LTEA_HepaRG_XBP1: Life Technologies and Expression Analysis (LTEA) Assay for X-box binding protein 1 (XBP1) using HepaRG (AID 2283540); details: mRNA level, 48 h; actives raise or lower the signal
Method in brief: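 Human HepaRG monolayers receive test chemical for 48 h across an eight-point half-log series starting at 100 uM. XBP1 mRNA gain or loss is scored against DMSO by qRT-PCR.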

[10] = LTEA_HepaRG_LDH_cytotoxicity: Cytotoxicity Assessment in the Life Technologies and Expression Analysis (LTEA) Assay (AID 2283563; active = hit-call score of the fitted dose curve at least 0.9, where 1 is the maximum)
Method in brief: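 Human HepaRG hepatic cells are treated with test chemicals for 48 h at up to 100 uM in 0.5% DMSO. Cytotoxicity is scored from medium LDH against the vehicle control.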

[11] = ATG_XTT_Cytotoxicity: Cytotoxicity Assessment in the Attagene TRANS-FACTORIAL HepG2 Assay (AID 2283584; active = hit-call score of the fitted dose curve at least 0.9, where 1 is the maximum)
Method in brief: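 Transfect HepG2 with GAL4-UAS reporter units, dose compound, incubate 24 h, then measure viable cell number by XTT. Fit concentration response against DMSO baseline.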

[12] = TOX21_p53_BLA_p2_viability: Viability Assessment in the Tox21 HCT-116 p53 Agonism Beta-lactamase Assay, Phase 2 (AID 2283591; active = hit-call score of the fitted dose curve at least 0.9, where 1 is the maximum;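 also: compound exposure lasted 16 h at 37 °C; actives lower the ATP signal meaning cytotoxicity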)
Method in brief: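 HCT-116 p53-bla cells (4000/well) rested 5 h at 37C, then received compounds in DMSO (217-fold dilution) for 16 h at 37C, 5% CO2. After the CCF4 read, CellTiter-Glo was added; ATP luminescence was read after 30 min at room temperature.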

[13] = biological target: Cellular tumor antigen p53 (Homo sapiens) (UniProt P04637); test: TOX21_p53_BLA_p3_ratio: Tox21 HCT-116 p53 Agonism Beta-lactamase Assay, Ratio, Phase 3 (AID 2283596; active = hit-call score of the fitted dose curve at least 0.9, where 1 is the maximum)
Method in brief: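 Cells were seeded at 4000/well, rested 5 h at 37C, then dosed with DMSO compound solutions (217-fold dilution) for 16 h. CCF4-AM substrate was loaded for 2 h at room temperature, and the 460/530 nm emission ratio was fitted for gain of signal versus DMSO.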

[14] = biological target: Cellular tumor antigen p53 (Homo sapiens) (UniProt P04637); test: TOX21_p53_BLA_p2_ratio: Tox21 HCT-116 p53 Agonism Beta-lactamase Assay, Ratio, Phase 2 (AID 2283592; active = hit-call score of the fitted dose curve at least 0.9, where 1 is the maximum)
Method in brief: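 Cleaved-to-uncleaved substrate ratio (460 vs 530 nm) measured in HCT116 cells with an inducible beta-lactamase reporter linked to p53 activity. Compounds incubated 16 h at 37C before 2 h room-temperature CCF4-AM loading.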

[15] = TOX21_p53_BLA_p4_viability: Viability Assessment in the Tox21 HCT-116 p53 Agonism Beta-lactamase Assay, Phase 4 (AID 2283597; active = hit-call score of the fitted dose curve at least 0.9, where 1 is the maximum;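 also: hits lower the luminescence signal meaning cytotoxicity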)
Method in brief: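 Viability is taken as cellular ATP: after 16 h compound exposure of HCT116 cells and a 2 h room-temperature CCF4-AM substrate step, CellTiter-Glo reagent is added and luminescence is measured 30 min later.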

[16] = read-out: Transforming Growth Factor (TGFB1), TGFB1 (gene 7040); test: LTEA_HepaRG_TGFB1: Life Technologies and Expression Analysis (LTEA) Assay for Transforming Growth Factor (TGFB1) Transporter using HepaRG (AID 2283533); details: mRNA level, 48 h; actives raise or lower the signal
Method in brief: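 Expression change of TGFB1 in human HepaRG cells is measured after a 48 h chemical exposure, up to 100 uM in 0.5% DMSO vehicle. Curves are fitted in both directions relative to the DMSO baseline.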

[17] = TOX21_p53_BLA_p3_viability: Viability Assessment in the Tox21 HCT-116 p53 Agonism Beta-lactamase Assay, Phase 3 (AID 2283593; active = hit-call score of the fitted dose curve at least 0.9, where 1 is the maximum;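 also: cells exposed to compound for 16 h before reading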)
Method in brief: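 HCT-116 cells (4000/well) rested 5 h at 37C, then got DMSO compounds by pin tool (217-fold dilution) for 16 h at 37C, 5% CO2. After the bla read, CellTiter-Glo was added and luminescence read at 30 min, room temperature.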

[18] = read-out: sulfotransferase 2A1 (SULT2A1), SULT2A1 (gene 6822); test: LTEA_HepaRG_SULT2A1: Life Technologies and Expression Analysis (LTEA) Assay for sulfotransferase 2A1 (SULT2A1) using HepaRG (AID 2283531); details: mRNA level, 48 h; actives raise or lower the signal
Method in brief: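 Cells were plated and cultured 48 h, switched to serum-free induction medium, then dosed in duplicate for 48 h (8 concentrations, max 100 uM). RNA was isolated and SULT2A1 expression measured by qRT-PCR; gain or loss of signal fitted relative to DMSO.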

Chain of Signal transducer and activator of transcription 3 (Homo sapiens) (P40763 whole entry, looked up): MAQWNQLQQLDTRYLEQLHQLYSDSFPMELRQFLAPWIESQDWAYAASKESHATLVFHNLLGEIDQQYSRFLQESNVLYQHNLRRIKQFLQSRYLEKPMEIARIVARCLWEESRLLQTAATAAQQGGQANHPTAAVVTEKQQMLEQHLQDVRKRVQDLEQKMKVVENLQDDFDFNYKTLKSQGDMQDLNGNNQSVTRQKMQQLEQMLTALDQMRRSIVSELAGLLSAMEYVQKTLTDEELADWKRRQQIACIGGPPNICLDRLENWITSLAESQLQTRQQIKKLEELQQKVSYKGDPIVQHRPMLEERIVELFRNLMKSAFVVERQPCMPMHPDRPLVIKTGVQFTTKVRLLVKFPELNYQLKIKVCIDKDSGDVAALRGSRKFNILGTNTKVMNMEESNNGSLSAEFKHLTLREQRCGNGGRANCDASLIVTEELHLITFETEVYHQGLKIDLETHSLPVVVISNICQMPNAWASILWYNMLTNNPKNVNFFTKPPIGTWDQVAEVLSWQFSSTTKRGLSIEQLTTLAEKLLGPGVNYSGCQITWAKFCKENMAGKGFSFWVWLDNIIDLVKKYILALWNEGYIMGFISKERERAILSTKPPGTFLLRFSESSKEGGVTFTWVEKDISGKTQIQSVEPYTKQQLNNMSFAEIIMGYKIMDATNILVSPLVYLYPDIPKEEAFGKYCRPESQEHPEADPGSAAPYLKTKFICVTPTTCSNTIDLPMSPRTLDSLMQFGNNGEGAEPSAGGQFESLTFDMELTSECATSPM
Chain of Cellular tumor antigen p53 (Homo sapiens) (P04637 whole entry, looked up): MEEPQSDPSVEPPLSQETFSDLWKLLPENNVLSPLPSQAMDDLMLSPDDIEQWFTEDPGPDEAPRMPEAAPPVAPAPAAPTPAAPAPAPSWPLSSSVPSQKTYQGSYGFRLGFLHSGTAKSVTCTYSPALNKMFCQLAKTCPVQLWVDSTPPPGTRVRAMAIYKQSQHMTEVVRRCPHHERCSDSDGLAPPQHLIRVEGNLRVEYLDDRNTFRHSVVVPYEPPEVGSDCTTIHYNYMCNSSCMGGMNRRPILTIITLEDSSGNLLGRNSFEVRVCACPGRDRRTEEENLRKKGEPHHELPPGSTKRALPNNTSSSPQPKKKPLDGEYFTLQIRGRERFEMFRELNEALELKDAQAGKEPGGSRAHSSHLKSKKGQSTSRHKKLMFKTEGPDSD

With Cc1ccc(C)c(C)c1 the outcome [1] was “inactive”, the outcome [2] was “inactive” and the outcome [3] was “inactive”. For the same compound, the outcome (TIMP1, TIMP1 (gene 7076)) was “inactive”, the outcome [4] was “inactive” and the outcome [5] was “inactive”. For the same compound, the outcome [6] was “inactive”, the outcome [7] was “inactive” and the outcome [8] was “inactive”. For the same compound, the outcome [9] was “inactive”, the outcome [10] was “inactive” and the outcome [11] was “inactive”. For the same compound, the outcome [12] was “inactive” and the outcome [13] was “inactive”.

In the case of CNC(=O)[C@H]1O[C@@H](n2cnc3c(NCc4cc(Cl)ccc4OCc4cc(C)no4)ncnc32)[C@H](O)[C@@H]1N, the outcome [1] is reported as “inactive”, the outcome [2] is reported as “inactive” and the outcome [3] is reported as “inactive”. The outcome (TIMP1, TIMP1 (gene 7076)) was “inactive”, the outcome [4] was “inactive” and the outcome [5] was “inactive”. For the same compound, the outcome [6] was “inactive”, the outcome [7] was “inactive” and the outcome [9] was “inactive”. For the same compound, the outcome [10] was “inactive”, the outcome [14] was “inactive” and the outcome [13] was “inactive”. The outcome [15] was “inactive”.

For CC1(C)CC(N=C=O)CC(C)(CN=C=O)C1 (configuration not stated), the outcome [1] was “inactive”, the outcome [2] was “inactive” and the outcome [3] was “inactive”. For the same compound, the outcome [16] was “inactive”, the outcome (TIMP1, TIMP1 (gene 7076)) was “inactive” and the outcome [4] was “inactive”. For the same compound, the outcome [5] was “inactive”, the outcome [7] was “inactive” and the outcome [8] was “inactive”. The outcome [9] was “inactive”, the outcome [10] was “inactive” and the outcome [11] was “inactive”. For the same compound, the outcome [14] was “inactive”, the outcome [17] was “inactive” and the outcome [13] was “inactive”. For the same compound, the outcome [15] was “inactive”.

For COc1ccc(C)cc1N, the outcome [1] was “inactive”, the outcome [2] was “inactive” and the outcome [18] was “inactive”. The outcome [3] was “inactive”, the outcome (TIMP1, TIMP1 (gene 7076)) was “inactive” and the outcome [4] was “inactive”. For the same compound, the outcome [5] was “inactive”, the outcome [6] was “inactive” and the outcome [7] was “inactive”. For the same compound, the outcome [8] was “inactive”, the outcome [9] was “inactive” and the outcome [10] was “inactive”. The outcome [11] was “inactive”, the outcome [13] was “inactive” and the outcome [15] was “inactive”.

For C[Si]1(C)O[Si](C)(C)O[Si](C)(C)O[Si](C)(C)O1, the outcome [1] was “inactive”, the outcome [2] was “inactive” and the outcome [18] was “inactive”. For the same compound, the outcome [3] was “inactive”, the outcome (TIMP1, TIMP1 (gene 7076)) was “inactive” and the outcome [4] was “inactive”. For the same compound, the outcome [5] was “inactive”, the outcome [7] was “inactive” and the outcome [8] was “inactive”. The outcome [9] was “inactive”, the outcome [10] was “inactive” and the outcome [12] was “inactive”. For the same compound, the outcome [14] was “inactive”.

In the case of O=C(N[C@@H](Cc1ccccc1)[C@@H](O)C(=O)N1C[C@@H](O)[C@@H](O)C1)c1cc2cc(Cl)ccc2[nH]1, the outcome [1] is reported as “inactive”, the outcome [2] is reported as “inactive” and the outcome [18] is reported as “inactive”. For the same compound, the outcome [3] was “inactive”, the outcome (TIMP1, TIMP1 (gene 7076)) was “inactive” and the outcome [4] was “inactive”. For the same compound, the AC50 [5] was 88.6 µM (active), the AC50 [6] was 50 µM (active) and the outcome [7] was “inactive”. The AC50 [9] was 50 µM (active), the outcome [10] was “inactive” and the outcome [12] was “inactive”. For the same compound, the outcome [14] was “inactive”, the outcome [17] was “inactive” and the outcome [13] was “inactive”. The AC50 [15] was 71 µM (active).
